The record followed here is PubChem BioAssay (NCI).

This is part of a sample that, as a whole, favours compounds with a hit. Of some 79,000 tested, about 15% had one in any assay. Values without a mark were called inactive. Calls of active or inactive are those of the source. Cut-off read from the data, not from the text of the source: active = growth inhibition above about 70%; inactive = the rest.

Assay [1] is described as follows: NCI Yeast Anticancer Drug Screen. Data for the rad50 strain (AID 155).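 Note: 0% = growth of vehicle-only cultures of the same strain.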 The settings on record: S. cerevisiae rad50 strain growth inhibition, stronger effect = higher value. In outline:
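DNA repair mutant yeast, compound exposure, growth read-out; inhibition is taken relative to vehicle.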

Assay [2] is described as follows: NCI Yeast Anticancer Drug Screen. Data for the mec2-1 strain (AID 157). The settings on record: S. cerevisiae mec2-1 strain, stronger effect = higher value. In outline:
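mec2-1 yeast strain, carrying an alteration in DNA damage repair or cell cycle control, was exposed to compounds; growth inhibition was measured relative to vehicle-treated controls.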

Assay [3] in a line: NCI Yeast Anticancer Drug Screen. Data for the sgs1 mgt1 strain (AID 161).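 Note: 0% = growth of cultures given vehicle only.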 The following applies: S. cerevisiae sgs1 mgt1 strain, stronger effect = higher value. In outline: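 Yeast cells carrying a defined DNA-repair defect were exposed to test compounds. Growth inhibition was measured relative to vehicle-treated controls.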
A short description of assay [4]: NCI Yeast Anticancer Drug Screen. Data for the cln2 rad14 strain (AID 165).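 Note: 0% = growth equal to vehicle treated cultures.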 The settings on record: S. cerevisiae cln2 rad14 strain, stronger effect = higher value. In outline: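 Yeast carrying cln2 and rad14 alterations (cell cycle control and DNA damage repair) were exposed to compounds. Growth inhibition was measured against vehicle-treated controls.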
A short description of assay [5]: NCI Yeast Anticancer Drug Screen. Data for the bub3 strain (AID 167). The following applies: S. cerevisiae bub3 mutant strain, stronger effect = higher value. An outline of the steps: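 In this screen, a yeast mutant lacking normal mitotic checkpoint function is challenged with compound. Relative growth versus vehicle gives the inhibition value.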
Assay [6] in a line: NCI Yeast Anticancer Drug Screen. Data for the mlh1 rad18 strain (AID 175). The following applies: S. cerevisiae mlh1 rad18 strain growth inhibition, stronger effect = higher value. An outline of the steps: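 Growth inhibition of the yeast strain was measured after compound exposure and expressed relative to vehicle-treated controls. The strain carries defined defects in DNA damage repair.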

Where [7] appears, read: at 5.0 µM (retest, dose inferred, filed as 0.5).
[8] abbreviates: at 50.0 µM (retest, dose inferred, filed as 5.0).

Regarding `COc1ccc(C2=C(Cl)C(=O)N(c3ccc(O)cc3)C(=O)C2(Cl)Cl)cc1`, the growth inhibition in assay [1] (setting [7]) is 18%; in assay [1] (setting [8]) it was 99% (active); in assay [1] (at 50.0 µM), 57.7%; in assay [2] (setting [7]), 13%; in assay [2] (setting [8]), 99% (active); in assay [2] (at 50.0 µM), 59.7%. The growth inhibition in assay [3] (setting [7]) was 31%; in assay [3] (setting [8]) it was 99% (active); in assay [3] (at 50.0 µM), 57.2%; in assay [4] (setting [7]) it was 4%; in assay [4] (setting [8]), 98% (active); in assay [4] (at 50.0 µM), 58%. Further, the growth inhibition in assay [5] (setting [7]) was 3%; in assay [5] (setting [8]) it was 99% (active); in assay [5] (at 50.0 µM), 47.9%; in assay [6] (setting [7]), 15%; in assay [6] (setting [8]) it was 98% (active); in assay [6] (at 50.0 µM), 58.2%.

As to `COc1ccc2c(c1)CC1c3c(ccc(OC)c3O)CC2N1C` (stereo not given), the growth inhibition was -15% in assay [1] (setting [7]); 56% in assay [1] (setting [8]); 86.7% (active) in assay [1] (at 50.0 µM); -44% in assay [2] (setting [7]); 37% in assay [2] (setting [8]); 91.3% (active) in assay [2] (at 50.0 µM). Moreover, the growth inhibition in assay [3] (setting [7]) was -6%; in assay [3] (setting [8]), 59%; in assay [3] (at 50.0 µM), 93.7% (active); in assay [4] (setting [7]), -24%; in assay [4] (setting [8]), 52%; in assay [4] (at 50.0 µM) it was 92.5% (active). Also, the growth inhibition in assay [5] (setting [7]) was -4%; in assay [5] (setting [8]), 75% (active); in assay [5] (at 50.0 µM), 92% (active); in assay [6] (setting [7]) it was -55%; in assay [6] (setting [8]) it was 61%; in assay [6] (at 50.0 µM), 89.5% (active).

As to `COc1ccc(/C(O)=C/c2nc3ccc([N+](=O)[O-])cc3[nH]c2=O)cc1`, the growth inhibition in assay [1] (setting [7]) is 12%; in assay [1] (setting [8]), 70% (active); in assay [1] (at 50.0 µM) it was 78.9% (active); in assay [2] (setting [7]), 1%; in assay [2] (setting [8]) it was 57%; in assay [2] (at 50.0 µM), 49.5%. Further, the growth inhibition in assay [3] (setting [7]) is -2%; in assay [3] (setting [8]), 67%; in assay [3] (at 50.0 µM), 92.6% (active); in assay [4] (setting [7]), 3%; in assay [4] (setting [8]) it was 77% (active); in assay [4] (at 50.0 µM), 80.7% (active). The growth inhibition in assay [5] (setting [7]) is 2%; in assay [5] (setting [8]) it was 46%; in assay [5] (at 50.0 µM), 26.9%; in assay [6] (setting [7]), 2%; in assay [6] (setting [8]), 68%; in assay [6] (at 50.0 µM), 90.8% (active).

With `COC(=O)C1=C(C)NC(c2ccc(OC)cc2OC)C(C(=O)OC)=C1C` (stereo not given), the growth inhibition in assay [1] (setting [7]) was 4%; in assay [1] (setting [8]), 21%; in assay [1] (at 50.0 µM) it was 68.7%; in assay [2] (setting [7]), 3%; in assay [2] (setting [8]), 11%; in assay [2] (at 50.0 µM), 25.6%. Also, the growth inhibition is 1% in assay [3] (setting [7]); 14% in assay [3] (setting [8]); 76.8% (active) in assay [3] (at 50.0 µM); -3% in assay [4] (setting [7]); 4% in assay [4] (setting [8]); 25.6% in assay [4] (at 50.0 µM). For the same molecule, the growth inhibition in assay [5] (setting [7]) was 1%; in assay [5] (setting [8]), 16%; in assay [5] (at 50.0 µM), 49.7%; in assay [6] (setting [7]) it was -1%; in assay [6] (setting [8]) it was 24%; in assay [6] (at 50.0 µM) it was 58%.

Take `O=C(OCc1ccccc1)c1ccccc1Cl`: the growth inhibition is 3% in assay [1] (setting [7]); 21% in assay [1] (setting [8]); 50.4% in assay [1] (at 50.0 µM); -3% in assay [2] (setting [7]); 0% in assay [2] (setting [8]); 14.1% in assay [2] (at 50.0 µM). The growth inhibition was 2% in assay [3] (setting [7]); 14% in assay [3] (setting [8]); 40.2% in assay [3] (at 50.0 µM); 4% in assay [4] (setting [7]); -11% in assay [4] (setting [8]); -18.6% in assay [4] (at 50.0 µM). Also, the growth inhibition in assay [5] (setting [7]) was 10%; in assay [5] (setting [8]), 19%; in assay [5] (at 50.0 µM), 30.9%; in assay [6] (setting [7]), 3%; in assay [6] (setting [8]) it was 14%; in assay [6] (at 50.0 µM) it was 82.8% (active).

`COc1cc(/C=C/c2cc[n+](C)cc2)ccc1O`: the growth inhibition in assay [1] (setting [7]) was -11%; in assay [1] (setting [8]) it was -14%; in assay [1] (at 50.0 µM), 26.1%; in assay [2] (setting [7]), 12%; in assay [2] (setting [8]) it was 7%; in assay [2] (at 50.0 µM) it was 31.7%. For the same molecule, the growth inhibition in assay [3] (setting [7]) is -18%; in assay [3] (setting [8]), -17%; in assay [3] (at 50.0 µM) it was 12.4%; in assay [4] (setting [7]), -2%; in assay [4] (setting [8]) it was 16%; in assay [4] (at 50.0 µM), 79.5% (active). Also, the growth inhibition in assay [5] (setting [7]) was 0%; in assay [5] (setting [8]), 11%; in assay [5] (at 50.0 µM) it was 0.85%; in assay [6] (setting [7]) it was -8%; in assay [6] (setting [8]), -10%; in assay [6] (at 50.0 µM), -8.35%.

With `Cc1ccc2c(c1)SSc1ccc(C)cc1SS2`, the growth inhibition in assay [1] (setting [7]) is 78% (active); in assay [1] (setting [8]), 92% (active); in assay [1] (at 50.0 µM), 81% (active); in assay [2] (setting [7]), 42%; in assay [2] (setting [8]), 94% (active); in assay [2] (at 50.0 µM), 27.9%. Moreover, the growth inhibition was 35% in assay [3] (setting [7]); 94% (active) in assay [3] (setting [8]); 75.7% (active) in assay [3] (at 50.0 µM); 84% (active) in assay [4] (setting [7]); 91% (active) in assay [4] (setting [8]); 55.5% in assay [4] (at 50.0 µM). The growth inhibition was 79% (active) in assay [5] (setting [7]); 93% (active) in assay [5] (setting [8]); 73.2% (active) in assay [5] (at 50.0 µM); 66% in assay [6] (setting [7]); 93% (active) in assay [6] (setting [8]); 64.8% in assay [6] (at 50.0 µM).

Regarding `O=C1/C(=C/c2ccccc2)CN(C(=O)CCN2CCCC2)C/C1=C\c1ccccc1`, the growth inhibition was 5% in assay [1] (setting [7]); 83% (active) in assay [1] (setting [8]); 91.8% (active) in assay [1] (at 50.0 µM); 10% in assay [2] (setting [7]); 86% (active) in assay [2] (setting [8]); 90.5% (active) in assay [2] (at 50.0 µM). The growth inhibition was 99% (active) in assay [3] (setting [7]); 96% (active) in assay [3] (setting [8]); 91.3% (active) in assay [3] (at 50.0 µM); 99% (active) in assay [4] (setting [7]); 96% (active) in assay [4] (setting [8]); 89.7% (active) in assay [4] (at 50.0 µM). For the same molecule, the growth inhibition is 99% (active) in assay [5] (setting [7]); 96% (active) in assay [5] (setting [8]); 92.2% (active) in assay [5] (at 50.0 µM); 2% in assay [6] (setting [7]); 89% (active) in assay [6] (setting [8]); 90.5% (active) in assay [6] (at 50.0 µM).

Consider `CS(=O)(=O)OCCN(CCOS(C)(=O)=O)c1ccc(C=Nc2ccc(-c3csc(-c4ccc(Br)cc4)n3)cc2)c(Cl)c1`, for which the growth inhibition in assay [1] (setting [7]) is 0%; in assay [1] (setting [8]) it was 71% (active); in assay [1] (at 50.0 µM), 71.7% (active); in assay [2] (setting [7]) it was -4%; in assay [2] (setting [8]), 51%; in assay [2] (at 50.0 µM), 56.2%. For the same molecule, the growth inhibition in assay [3] (setting [7]) was 1%; in assay [3] (setting [8]), 83% (active); in assay [3] (at 50.0 µM), 92.3% (active); in assay [4] (setting [7]) it was -10%; in assay [4] (setting [8]) it was 68%; in assay [4] (at 50.0 µM), 46.3%. The growth inhibition was 3% in assay [5] (setting [7]); 87% (active) in assay [5] (setting [8]); 80.1% (active) in assay [5] (at 50.0 µM); 0% in assay [6] (setting [7]); 76% (active) in assay [6] (setting [8]); 90.7% (active) in assay [6] (at 50.0 µM).

Regarding `Clc1ccc(CN2COc3c(cc(Cl)c4cccnc34)C2)cc1`, the growth inhibition is 4% in assay [1] (setting [7]); 71% (active) in assay [1] (setting [8]); 7.5% in assay [1] (at 50.0 µM); 1% in assay [2] (setting [7]); 56% in assay [2] (setting [8]); 63.3% in assay [2] (at 50.0 µM). Besides, the growth inhibition in assay [3] (setting [7]) is 1%; in assay [3] (setting [8]) it was 99% (active); in assay [3] (at 50.0 µM) it was 16.5%; in assay [4] (setting [7]), 1%; in assay [4] (setting [8]), 99% (active); in assay [4] (at 50.0 µM), 98.8% (active). The growth inhibition in assay [5] (setting [7]) is -6%; in assay [5] (setting [8]), 55%; in assay [5] (at 50.0 µM), 99.2% (active); in assay [6] (setting [7]), -7%; in assay [6] (setting [8]), 99% (active); in assay [6] (at 50.0 µM) it was 24.1%.
